Laboratory results from the supplement of paper PMC10338343.
± gives the standard deviation.

Test system: MILI (PIWIL2) piRISC loaded with piRNA #1 (26 nt)
Experiment: pre-steady-state target cleavage rate (min^-1); guide: piRNA #1 5'p-UGAGGUAGUAGGUUGUAUAGUAUCCA; MIWI and MILI are mouse PIWI proteins and EfPiwi is from a freshwater sponge; tags in brackets are library labels; higher = faster piRNA-guided slicing of the target
Conditions: auxiliary factor: 500 nM mouse GTSF1
In short: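 Cleave-'n-Seq used a transcribed, DNA-blocked target RNA library at 0.1 nM and active affinity-purified piRISC with one synthetic guide at 1 nM, with or without 500 nM GTSF1 partner protein, in HEPES–potassium acetate buffer at 33 °C for 0–8 or 0–960 min. Uncleaved targets were sequenced and normalised to depth and to weakly complementary targets, and three trials were pooled with k3 capped at 0.0001 min^-1. The pre-steady-state cleavage rate was estimated by a burst-and-steady-state fit.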

Sequence	pre-steady-state target cleavage rate
GGAGACCUAUGAUAUGUACCUACUAACUCA	< 0.0001
GGAGACCUUUCUAUACAACGUACUACCUCA	0.013 ± 0.003
GGAGACCAUACAAUAGAACCUACUACCUCA	0.179 ± 0.02
GGAGACCUAUCUAAACAACCUACUACCUGA	0.0477 ± 0.013
GGAGACCUUACAAUACAACCUUCUACCUCA	0.00687 ± 0.0029
GGAGACCUAUGAUAUCAACCUAGCUACCUCA	0.00339 ± 0.0024
GGAGACCAUAGUAUACAACGUACUACCUCA	0.0174 ± 0.0033
GGAGACCUAUGAUAUCAACCUAGUACCUGA	< 0.0001
GGAGACCUAACUAUUCAAGCUACUACCUCA	0.217 ± 0.027
GGAGACCUAUCAAUAGAACCUACUACCUCA	0.0159 ± 0.0039
GGAGACCUAACUAUAGUUCCUACUACCUCA	0.0706 ± 0.013
GGAGACCUUACUAUUCAACCAACUACCUCA	0.00367 ± 0.0028
GGAGACCUAUGUAUAUAACCUACUACCUCA	0.0579 ± 0.0076
GGAGACCUAUGAUAUCAACCUACAACGUCA	< 0.0001
GGAGACCUAUGUUUACAUCCUACUACCUCA	0.0197 ± 0.0031
GGAGUGGAUACUAUACUACGUACUACCUCA	0.042 ± 0.0043
GGAGACCUAACUAUACAAGGUACUACCUCA	0.0664 ± 0.012
GGAGACCUAUGUAUACAACCUACUUACCUCA	0.0503 ± 0.0043
GGAGACCUAUCUAUUCAAGCUACUACCUCA	0.196 ± 0.015
GGAGACCUAUGUAUACAACCUACUAACCUCA	0.0935 ± 0.013

Sequence	pre-steady-state target cleavage rate
GGAGACCUAUGAUAUGUUCCUACUACACUCA	< 0.0001
GGAGACCUUACUAUAGAUCCUACUACCUCA	0.204 ± 0.017
GGAGACCUAUGUAUACAACCUACAUACCUCA	0.043 ± 0.0061
GGAGACCUAUGAUUACAAGCUACAACCUCA	0.0159 ± 0.0045
GGAGACCAUACUAAACAACCUACUUCCUCA	0.068 ± 0.011
GGAGACCUAUGUAUAACAACCUACUACCUCA	0.0151 ± 0.0041
GGAGACGAUACAAUACAACCUACUUCCUCA	0.126 ± 0.024
GGAGACCUAUGAAUACAACCUACUACUCUCA	0.00959 ± 0.002
GGAGACCUAACUAUAGAACCUACUACCUGA	0.0124 ± 0.008
GGAGACCUAUGAUAUGAAACUACUACCUCA	< 0.0001
GGAGACCUAUGAAUACAACGUACUAGCUCA	0.0036 ± 0.0035
GGAGACCUAUGUAUACAACCUACUGCCUCA	0.0511 ± 0.0081
GGAGACCUAUGAUAUGUACCUACAACCUGA	< 0.0001
GGAGACCUAACAAUACAACCUACUACCUGA	0.0637 ± 0.022
GGAGACCUAUCAAUACUACCUACUACCUCA	0.0216 ± 0.0056
GGAGAGCAUACUAUACAAGCUACUACCUCA	0.22 ± 0.015
GGAGACCUAUGAUUACAACCUAAUACCUCA	0.00387 ± 0.0022
GGAGUGGAUAGCUAUACAACCUACUACCUCA	0.0528 ± 0.0074
GGAGACGAUACUAUACUACCUACUACCUGA	0.167 ± 0.021
GGAGACCUUACUAUUGUACCUACUACCUCA	0.0232 ± 0.0049
